Assay outcomes as filed in PubChem.
Y pestis TopoI: blocks Yersinia pestis topoisomerase I activity. 0.064% of 360,000 active. activity, % at 10 µM. AID 504884. Y. pestis Topo-I cleavage product accumulation, plate reader; in the data active = activity above about 50%, passing the limit was not always enough
3CLpro inhibitor: SARS-CoV 3CLpro protease inhibition; recombinant SARS-CoV 3CLpro, quenched FRET peptide cleavage; AID 1706; inhibition, % at 6 µM; 0.14% of 290,000 active; P0C6X7; in the data active = inhibition above about 12%
Mtb BioA inh: BioA (M. tuberculosis) enzyme inhibition; purified M. tuberculosis BioA enzyme, plate reader; inhibition, % at 9.99 µM; 0.096% of 360,000 active; AID 602481; in the data active = inhibition above about 40%
MazF activator: activators of E. coli MazEF toxin-antitoxin RNase; P0AE70; FAM/BHQ RNA-DNA oligo cleavage fluorescence, 5 h; activation, % at 20 µM; 0.32% of 350,000 active; in the data active = activation above about 50%
Target sequence (P0AE70 whole entry, looked up): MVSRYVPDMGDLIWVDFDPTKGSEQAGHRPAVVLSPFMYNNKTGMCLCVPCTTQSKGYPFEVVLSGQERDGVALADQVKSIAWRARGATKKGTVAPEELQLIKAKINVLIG
PfHsp40 rescue: rescue of PfHsp40-mediated yeast toxicity | AID 504582 | S. cerevisiae expressing PfHsp40, growth rescue, ATP luminescence | growth rescue, % at 12.5 µM | 0.68% of 340,000 active; in the data active = growth rescue above about 28%, passing the limit was not always enough;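 note: yeast W303a lacking pdr1 and pdr3 grown in galactose medium; growth measured after three days at 30 °C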
BJeLR viability: kills HRASV12-expressing BJeLR cells. BJeLR (HRASV12) viability, CellTiter-Glo ATP luminescence, 48 h. inhibition, % (concentration not given with the values). 0.17% of 300,000 active; in the data active = inhibition above about 50%
Large screens that a line does not name were inactive. This is a sample that favours compounds with a hit; in the whole collection about 1.1% have one here.

COc1ccc(S(=O)(=O)N2C[C@@H](O)COC[C@@H]3O[C@@H](CC(=O)NCc4ccc(Cl)c(Cl)c4)CC[C@H]32)cc1	none (no result: Y pestis TopoI, 3CLpro inhibitor, MazF activator, PfHsp40 rescue, BJeLR viability)
O=C1c2ccccc2NC(c2ccco2)N1O (stereo not drawn)	none
O=C(O)c1ccc(/C=C/c2ccc3cccc(O)c3n2)cc1	none (no result: Mtb BioA inh)
CCC(=O)Nc1ccc2c(c1)C(=O)N(C)[C@H]1CC[C@@H](CC(=O)NCc3ccccc3Cl)O[C@H]1CO2	none (no result: Y pestis TopoI, 3CLpro inhibitor, MazF activator, PfHsp40 rescue, BJeLR viability)
COc1ccc(N=Cc2cc(Cc3ccccc3Cl)cc([N+](=O)[O-])c2O)cc1OC	PfHsp40 rescue inconclusive (no result: Mtb BioA inh)
Cc1cc(C(=O)Nc2cccc3c2O[C@@H](CN(C)S(=O)(=O)c2cn(C)cn2)[C@H](C)CN([C@@H](C)CO)C3=O)n(C)n1	none (no result: Y pestis TopoI, 3CLpro inhibitor, MazF activator, PfHsp40 rescue, BJeLR viability)
O=C(Nc1ccc2oc(-c3ccccc3)nc2c1)c1cc(-n2cnnc2)ccc1Cl	MazF activator 54 (no result: Mtb BioA inh)
COc1ccc2c(c1)c1nnc(SCC(=O)N3C(C)CCCC3C)nc1n2C (stereo not drawn)	none
CCOC(=O)C1CCN(Cc2cccc(Oc3ccc(Cl)cc3)c2)CC1	none
COc1ccc(-n2nc(C#N)c(Cl)cc2=O)cc1	PfHsp40 rescue 190 (no result: Mtb BioA inh, BJeLR viability)
CSc1ccccc1OCc1cc(C(=O)NCCCc2ccccc2)no1	Y pestis TopoI 58
CCC(=O)N(C)C[C@H]1Oc2ncc(C#CCc3ccccc3)cc2C(=O)N([C@@H](C)CO)C[C@@H]1C	none (no result: Y pestis TopoI, 3CLpro inhibitor, MazF activator, PfHsp40 rescue, BJeLR viability)
O=C(Nc1ccc2c(c1)[C@@H]1C[C@H](CC(=O)N3CCCCC3)O[C@@H](CO)[C@@H]1O2)c1ccc2c(c1)OCO2	none (no result: Y pestis TopoI, 3CLpro inhibitor, MazF activator, PfHsp40 rescue, BJeLR viability)
CC(=O)Nc1cccc(N2C(=O)CC(N3CCC(C(=O)N4CCCCC4)CC3)C2=O)c1 (stereo not drawn)	none
CCC(=O)N1C[C@@H](C)[C@H](OC)CN(C)C(=O)c2cc(NC(=O)NC(C)C)ccc2OC[C@H]1C	none (no result: Y pestis TopoI, 3CLpro inhibitor, MazF activator, PfHsp40 rescue, BJeLR viability)
O=C(CCNS(=O)(=O)c1ccccc1)N1CCN(c2ccccc2)CC1	PfHsp40 rescue 54
COc1cc(C2C(C#N)=C(N)Oc3n[nH]c(-c4cccs4)c32)cc(OC)c1O (stereo not drawn)	MazF activator 60
COc1cc(/C=C2\SC(c3ccc(C)cc3)=NC2=O)cc(OC)c1OC	MazF activator 102
COc1cc(NS(=O)(=O)c2ccc(C)cc2)c2ncccc2c1	PfHsp40 rescue 542.0 (no result: Mtb BioA inh)
CCC(=O)N1CCN(c2ccc(Cl)cc2NC(=O)c2ccc([N+](=O)[O-])o2)CC1	PfHsp40 rescue 45.6
CO[C@H]1CC[C@H]2CCOc3c(C#N)cccc3C(=O)N(C)[C@H](C)C(=O)N(C)C[C@@H]1O2	none (no result: Y pestis TopoI, 3CLpro inhibitor, MazF activator, PfHsp40 rescue, BJeLR viability)
CCN(CC(=O)Nc1ccc(C(=O)OC)cc1)C1CCCCC1	MazF activator 157
COc1ccc(S(=O)(=O)N(C)C[C@H]2OCCCC[C@H](C)Oc3ccc(NC(=O)Nc4cccc5ccccc45)cc3C(=O)N([C@H](C)CO)C[C@H]2C)cc1	none (no result: Y pestis TopoI, 3CLpro inhibitor, MazF activator, PfHsp40 rescue, BJeLR viability)
Cc1cc(C(=O)Nc2cccc3c2O[C@H](CN(C)C(=O)Nc2c(C)noc2C)[C@@H](C)CN([C@@H](C)CO)C3=O)n(C)n1	none (no result: Y pestis TopoI, 3CLpro inhibitor, MazF activator, PfHsp40 rescue, BJeLR viability)
CC(=O)N1CCN(C(=O)CCNS(=O)(=O)c2ccccc2)CC1	none (no result: 3CLpro inhibitor, BJeLR viability)
O=C(N/N=C/c1cc(Br)cc(Cl)c1O)c1ccc2c(c1)OCO2	PfHsp40 rescue 257.3 (no result: 3CLpro inhibitor)
CC(=O)Nc1ccc(Sc2ccc([N+](=O)[O-])o2)cc1	PfHsp40 rescue 54.2 (no result: 3CLpro inhibitor, BJeLR viability)
CN(C)CCN=Cc1c(O)n(Cc2ccc3c(c2)OCO3)c(=S)[nH]c1=O	PfHsp40 rescue 82
CCCCCCN1C[C@@H](n2cc(-c3ccc(F)cc3)nn2)[C@H](O)C[C@@H]1c1ccc(OC)cc1	Y pestis TopoI 64.9 (no result: 3CLpro inhibitor, PfHsp40 rescue, BJeLR viability)
COc1ccc(C2/C=C\CN(C(=O)Nc3ccc(C(F)(F)F)cc3)CC(=O)N2Cc2ccc(F)cc2)cc1 (stereo not drawn)	PfHsp40 rescue 93 (no result: 3CLpro inhibitor)
O=[N+]([O-])c1ccc(Nc2c3ccccc3nc3ccccc23)cc1	none (no result: Mtb BioA inh, PfHsp40 rescue)
O=C(Nc1ccccc1N(C(=O)c1ccco1)S(=O)(=O)c1cccs1)c1ccco1	PfHsp40 rescue 41
Cn1c(C(=O)NCCN2CCOCC2)cc2c(=O)n3ccccc3nc21	none
COc1cccc2c1C(=O)c1c(O)c3c(c(O)c1C2=O)C[C@@](O)(C(=O)CO)C[C@@H]3O[C@H]1C[C@H](N)[C@H](O)[C@H](C)O1	PfHsp40 rescue 146, BJeLR viability 75
O=C1N(c2ccc(Cl)cc2)C(c2cccnc2)N2CCCN12 (stereo not drawn)	PfHsp40 rescue 287 (no result: Mtb BioA inh)
CCOC(=O)C1CCN(Cc2cccc(Oc3ccccc3)c2)CC1	Y pestis TopoI 66
